# GLD-1 TGE inh: GLD-1/TGE RNA complex disruptors, primary screen, biochemical, fluorescence polarization; actives 0.44% (n = 320,000); Female germline-specific tumor suppressor gld-1 (Caenorhabditis elegans), Q17339; inhibition, % at 5.96 µM; purified GLD-1 + fluorescein TGE RNA; AID 2280, 2010;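 active = percent inhibition above a per-plate cutoff, the plate mean of test compounds plus 3 SD, cut at about 30% in these data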;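 note: 0% = DMSO wells with GLD-1 and probe and 100% = wells lacking GLD-1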
# Yeast superoxide: reduction of superoxide in aged yeast, primary screen, HTS; superoxide response (% of plate mean), % at 10 µM; actives 0.18% (n = 330,000); S. cerevisiae aged cells, superoxide DHE fluorescence; stronger effect = lower value;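 active = superoxide response under a set limit, about three screen SD below normal, cut at about 65% in these data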;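 note: yeast aged for seven days with compound at 30 °C before DHE staining; 100% = average MFI of all compound-treated wells on the plate with controls excluded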
# Bcl-xL primary: inhibitors of human Bcl-xL, primary screen, biochemical, fluorescence polarization, HTS; GST-Bcl-xL / FITC-Bim BH3 peptide fluorescence polarization; AID 2129, 2009; actives 0.7% (n = 320,000); inhibition, % at 10.9 µM;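 active = inhibition above the mean of all tested compounds plus 3 SD, cutoff set per campaign, cut at about 30% in these data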;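 note: 0% = DMSO wells and 100% = unlabeled Bim-BH3 peptide competitor; inhibitors lower millipolarization by displacing the labeled peptide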
# MEX-5 binding: MEX-5 zinc finger RNA-binding disruptors – biochemical, C. elegans, fluorescence polarization, MLPCN library, primary screen. MEX-5/FITC-TCR2 RNA binding; stronger effect = lower value. activity score (negative = inhibition of binding), % at 10 µM. actives 0.38% (n = 300,000);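 active = inhibition past about -25% in most replicates, and total fluorescence under double the plate's negative control median, limit read from the data; inconclusive = replicates evenly split on the limit, or fluorescence at least double controls; inactive = too little inhibition in most replicates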;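 note: 0% = DMSO and -100% = 5 µM competing unlabeled TCR2 RNA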
# LANA-H2A inh: blockers of LANA interaction with H2A/H2B – biochemical, FP readout, HTS, primary screen. Protein LANA1 (Human herpesvirus 8 type P (isolate GK18)), Q9QR71. cell-free LANA-H2A/H2B peptide, fluorescence polarization. inhibition, % (no concentration beside the values). actives 0.6% (n = 320,000); in the data active = inhibition mostly above about 10%, no sharp cut-off; inactive = mostly below about 6.7%
# MCL1-BIM inh: inhibitors of MCL1 binding to BIM-BH3, primary screen, biochemical, fluorescence polarization; actives 0.68% (n = 320,000); GST-MCL1 / FITC-Bim-BH3 fluorescence polarization; Induced myeloid leukemia cell differentiation protein Mcl-1 (Homo sapiens), Q07820; inhibition, % at 10.9 µM;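 active = inhibition above the mean inhibition of all tested compounds plus 3 SD, set per campaign, cut at about 40% in these data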;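 note: 0% = DMSO wells and 100% = unlabeled Bim-BH3 peptide control; higher means more loss of mP so more displacement of Bim peptide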
# Bcl-xL conf: Bcl-xL inhibitors blocking Bim BH3 binding, confirmation, counter-screen for MCL1 inhibitor project, biochemical, fluorescence polarization; inhibition, % at 10.9 µM; GST-Bcl-xL / FITC-Bim BH3 peptide FP binding; shares compounds with MCL1-BIM inh; AID 2166, 2009; actives 54% (n = 1,700);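 active = inhibition above a cutoff equal to the mean inhibition of all tested compounds plus 3 SD, cut at about 30% in these data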;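 note: 0% = DMSO wells and 100% = unlabeled Bim BH3 control peptide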
# MCL1 BIM confirm: inhibitors of MCL1 binding to BIM-BH3, confirmation, biochemical, fluorescence polarization, triplicate; AID 2168, 2009; shares compounds with MCL1-BIM inh; actives 61% (n = 1,700); inhibition, % at 10.9 µM; GST-MCL1 / FITC-Bim-BH3 fluorescence polarization;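 active = inhibition above the average of all tested compounds plus 3 SD, cut at about 40% in these data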;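 note: 0% = DMSO wells and 100% = unlabeled Bim-BH3 control peptide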
# Numbers without * were called inactive; ? = inconclusive; / = no result shown; + = active, no number. Compounds with a hit are over-represented: about 1.9% of the library has one in this group of screens.
SMILES,GLD-1 TGE inh,Yeast superoxide,Bcl-xL primary,MEX-5 binding,LANA-H2A inh,MCL1-BIM inh,Bcl-xL conf,MCL1 BIM confirm
COc1cccc2c1C(=O)c1c(O)c3c(c(O)c1C2=O)C[C@@](O)(C(=O)CO)C[C@@H]3O[C@H]1C[C@H](N)[C@H](O)[C@H](C)O1,+,127,+,?,25*,+,+,+
Cc1ccc(C)c(N2C(=O)CC(Cc3ccccc3)C2=O)c1 (stereo unspecified),-4,102,2,-1,5,1,/,/
CC(OC(=O)Cc1ccc(Br)cc1)C(=O)NC1CCCC1 (stereo unspecified),5,108,/,/,3,/,/,/
Cc1ccc2[nH]c3c(c2c1)CN(C(=O)CN1CCN(Cc2ccc4c(c2)OCO4)CC1)CC3,11,106,19,-1,0,11,/,/
CCCCCCCCCCCC1=C(O)C(=O)C=C(O)C1=O,4,91,8,-1,-1,52*,46*,76*
CCCCN(C(=O)c1cnccn1)c1c(N)n(CCC)c(=O)[nH]c1=O,16,98,/,/,2,/,/,/
C=CCn1c(SCC(=O)N(CCOC)c2c(N)n(CCCC)c(=O)[nH]c2=O)nnc1-c1ccc(Cl)cc1,-16,100,-11,-1,/,-5,/,/
Cc1ccc(N(CC(=O)NCc2ccco2)C(=O)CNS(=O)(=O)c2ccccc2)c(C)c1,-3,103,6,1,6,42*,3,-15
CC1Cc2ccccc2N1C(=O)CN(C)CC(=O)Nc1cccc(F)c1 (stereo unspecified),5,76,0,/,3,5,/,/
NS(=O)(=O)c1cccc(NC(=O)COC(=O)/C=C/c2nc3ccccc3s2)c1,2,79,/,/,6,/,/,/
Nn1cnc2cc3ccccc3cc2c1=O,9,84,5,0,3,-1,/,/
Cc1cc(=O)oc2c3c4c(cc12)OCCN4CCC3,-7,98,60*,-15,6,64*,47*,41*
Clc1ccc(-c2cn3nc4c(nc3n2)CCCC4)cc1,81*,112,104*,1,1,106*,77*,89*
CCN(CC)c1ccc(N)cc1,-9,105,-4,/,-51,-13,/,/
CN(C)c1ccc(/C=C2\SC(=O)N(CC(O)Cn3c4ccccc4c4ccccc43)C2=O)cc1 (stereo unspecified),133*,134,133*,?,-6,80*,-5,-28
COc1ccc(C(=O)Nc2nc3ccccc3[nH]2)cc1OC,-3,102,-1,-1,0,-2,/,/
COc1ccccc1OCc1nnc(SCC(=O)NCc2ccco2)n1Cc1ccco1,2,102,9,-1,2,46*,15,38
CC(=O)OCC1=C(C(=O)O)N2C(=O)C(NC(=O)CCn3nc(C(F)(F)F)c(Br)c3C3CC3)C2SC1 (stereo unspecified),-1,103,9,-4,2,65*,24,96*
Cc1c(NS(=O)(=O)c2cc(C(=O)NCCN(C)C)ccc2Cl)c(=O)n(-c2ccccc2)n1C,-7,100,17,2,2,75*,7,11
CC(C)(C)NC(=O)CSc1nc2ccc(Nc3nc(N4CCOCC4)nc(N4CCOCC4)n3)cc2s1,7,94,3,2,9,-11,/,/

# High-throughput results from PubChem BioAssay.
